Assay results published in the supplement of paper PMC6805474.

Tests used:
[1] = test system: Schistosoma mansoni schistosomula (LE); test: XTT viability relative to DMSO control; higher = more viable (less active); details: 72 h; 10 µM
Procedure: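 XTT/PMS was then added for a further 24 h (72 h total) and A450 was read. % viability = (sample - heat-killed control)/(DMSO control - heat-killed control) x 100, from duplicate wells in two independent experiments.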

[2] = test system: Schistosoma mansoni schistosomula (NMRI); test: phenotypic severity score (0-4); higher = more antischistosomal effect, active = 2 or more; details: 10 µM
[3] = test system: Schistosoma mansoni schistosomula (Liberian); test: drug effect (1 - score/DMSO control score) (fraction); higher = more antischistosomal effect, active = 0.5 or more; extreme values may be limits of the assay; details: 10 µM
In short: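 Liberian-strain Schistosoma mansoni schistosomula, mechanically transformed from cercariae and pre-incubated at least 12 h, were exposed in duplicate (50 per well, flat-bottom 96-well plates) to 10 µM compound in Medium 199 with 5% FCS at 37 °C, 5% CO2, with 0.1% DMSO control wells. Wells were scored visually (10×) at 24, 48 and 72 h on a quarter-point scale from 3 (normal) to 0 (dead). Drug effect was derived from the mean test-well score relative to the mean DMSO-control score. Negative values were set to zero, and plates were valid only if control wells averaged at least 2.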
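Throughout, for phenotypic severity score (0-4): visual microscopic scoring of shape, motility and density changes versus 0.5% DMSO solvent controls, one point per descriptor, degeneracy or death scored 4, mean of duplicate wells.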

| Compound | XTT viability [1] [%] | phenotypic severity score ([2]; 24 h) | phenotypic severity score ([2]; 48 h) | phenotypic severity score ([2]; 72 h) | drug effect ([3]; 24 h) | drug effect ([3]; 48 h) | drug effect ([3]; 72 h) |
| --- | --- | --- | --- | --- | --- | --- | --- |
| Cc1cccc(NC(=O)c2cc(S(=O)(=O)N(C)c3ccc(F)cc3)ccc2Cl)n1 | 81 | 0 (inactive) | 0 (inactive) | 0 (inactive) | 0.05 (inactive) | 0.135 (inactive) | 0.222 (inactive) |
| Cc1nc(-c2ccccn2)nc(N2CCC(Cc3ccccc3)C2)c1Cl (stereo not drawn) | -3.46 | 0 (inactive) | 0 (inactive) | 0 (inactive) | 0.15 (inactive) | 0.1 (inactive) | 0.333 (inactive) |
| CN1CCCC1CCO[C@](C)(c1ccccc1)c1ccc(Cl)cc1 (stereo partly drawn) | 46.6 | 2 (active) | 4 (active) | 4 (active) | 0.9 (active) | 1 (active) | 1 (active) |
| CC(C)=CCC/C(C)=C\CNCCNC1C2CC3CC(C2)CC1C3 (stereo not drawn) | 13.5 | 4 (active) | 4 (active) | 4 (active) | 1 (active) | 1 (active) | 1 (active) |
| Nc1ncnc2c1c(Cc1cccc3ccccc13)nn2CC1CCNCC1 | 96.2 | 0 (inactive) | 0 (inactive) | 0 (inactive) | < 0 (inactive) | < 0 (inactive) | < 0 (inactive) |
| CCOC(=O)c1c(NC(=O)c2c(F)c(F)c(F)c(F)c2F)sc(C(N)=O)c1C | -3.42 | 4 (active) | 4 (active) | 4 (active) | 1 (active) | 1 (active) | 1 (active) |
| CNC(=O)c1nn(C)c2c1C(C)(C)Cc1cnc(Nc3ccc(N4CCN(C)CC4)cc3)nc1-2 | 157 | 3 (active) | 4 (active) | 4 (active) | 0.364 (inactive) | 0.8 (active) | 0.891 (active) |
| COc1cc(NC(=O)Cc2nn(C)c(=O)c3ccccc23)ccc1Cl | 104 | 0 (inactive) | 0 (inactive) | 0 (inactive) | 0.105 (inactive) | 0.111 (inactive) | 0.0625 (inactive) |
| CC(C)(C)c1ccc(N[C@@H]2CCCC[C@H]2NC(=O)c2ccco2)cc1 | 117 | 0 (inactive) | 0 (inactive) | 0 (inactive) | < 0 (inactive) | < 0 (inactive) | 0.111 (inactive) |
| CCN(CC)CCCCCCNc1cc(OC)cc2c(C)ccnc12 | 59.3 | 0 (inactive) | 0 (inactive) | 0 (inactive) | 0.1 (inactive) | 0.135 (inactive) | 0.167 (inactive) |
| Cc1cc(C)c2cc(C(=O)NC3CCCCCCC3)[nH]c2c1 | 124 | 0 (inactive) | 1 (inactive) | 0 (inactive) | 0.316 (inactive) | 0.333 (inactive) | 0.438 (inactive) |
| CC(=O)N1CCN(c2ccc(Oc3ccc(Cl)cc3O)cc2)CC1 | 89.7 | 0 (inactive) | 0 (inactive) | 0 (inactive) | 0.1 (inactive) | 0.027 (inactive) | 0.0303 (inactive) |
| Nc1ccc(C(=O)Nc2ccc(-c3nc4ccccc4o3)cc2)cc1 | 64.2 | 0 (inactive) | 0 (inactive) | 0 (inactive) | 0.0909 (inactive) | 0.05 (inactive) | 0.211 (inactive) |
| O=C(Nc1cccc(-c2ccc(NCCCN3CCCC3)nc2)c1)c1ccccc1 | 67.8 | 1 (inactive) | 2 (active) | 4 (active) | 0.2 (inactive) | 0.459 (inactive) | 0.515 (active) |
| COc1cccc(-n2nnnc2S(C)(=O)=O)c1 | -0.214 | 4 (active) | 4 (active) | 4 (active) | 1 (active) | 1 (active) | 1 (active) |
| Nc1nc(N)c2c3c(sc2n1)CN(Cc1ccccc1)CC3 | 131 | 0 (inactive) | 0 (inactive) | 0 (inactive) | 0.15 (inactive) | 0.278 (inactive) | 0.438 (inactive) |
| Clc1cccc(CO[C@H]2CCc3ccccc3[C@@H]2n2ccnn2)c1 | 80.7 | 3 (active) | 4 (active) | 4 (active) | < 0 (inactive) | 0.1 (inactive) | 0.158 (inactive) |
| CCOc1ccccc1NC(C)C(=O)Nc1cc(C(F)(F)F)ccc1N1CCOCC1 (stereo not drawn) | 96 | 0 (inactive) | 0 (inactive) | 0 (inactive) | 0.15 (inactive) | 0.167 (inactive) | 0.312 (inactive) |
| COc1ccc(-c2nc(-c3cccc(NC(=O)Cc4ccc(F)cc4)c3)no2)cc1OC | 137 | 0 (inactive) | 0 (inactive) | 1 (inactive) | 0.182 (inactive) | 0.2 (inactive) | 0.182 (inactive) |
| COc1ccc(C2(C(=O)Nc3ccc(Br)cc3)CCCC2)cc1 | 91 | 0 (inactive) | 0 (inactive) | 1 (inactive) | 0.25 (inactive) | 0.389 (inactive) | 0.5 (active) |
| Cc1ccc(NC(=O)CC2COc3ccccc3O2)cc1Cl (stereo not drawn) | 125 | 0 (inactive) | 0 (inactive) | 0 (inactive) | 0.136 (inactive) | 0.3 (inactive) | 0.4 (inactive) |
| CS(=O)(=O)c1ccc(C(=O)N(CC2CCCO2)c2nc3ccccc3s2)cc1[N+](=O)[O-] (stereo not drawn) | -7.96 | 4 (active) | 4 (active) | 4 (active) | 1 (active) | 1 (active) | 1 (active) |
| COc1ccc(N(CCc2cccc(C)n2)C(=O)C2CCCCC2)cc1 | 88.7 | 0 (inactive) | 2 (active) | 1 (inactive) | 0.15 (inactive) | 0.2 (inactive) | 0.111 (inactive) |
| Cc1ccc(NC(=O)c2nc[nH]c2C(=O)Nc2nc3ccccc3[nH]2)c(C)c1 | 50.8 | 3 (active) | 4 (active) | 4 (active) | 0.273 (inactive) | 0.4 (inactive) | 0.278 (inactive) |
